A selection: hits, their analogues and other compounds. The true share with any hit is near 10%.
SW480 rerep – induces DNA re-replication in SW480 colon adenocarcinoma cells; 340,000 tested, 1.8% active; AID 624297; Potency, µM (titrated, usually from 46.1 µM), for inactives: at the highest dose re-replication activation, actives largely listed as activators; SW480 DNA re-replication, Hoechst DNA content imaging, 48 h; further: % of control where 0% means no effect; nearly all actives have a fitted effect of over 55% in size
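Hoechst fluorescence of nuclei (405 nm excitation, 500-530 nm emission) measured by plate-scanning imager after 48 hr compound exposure at 37 C; re-replication scored as increased number of nuclei with elevated intensity.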
VP16 counter – inhibits Gal4-VP16 luciferase reporter, ROR gamma counter-screen | Drosophila S2 Gal4-VP16 UAS-luciferase, luminescence, 20 h | Potency, µM (titrated, usually from 53.6 µM), inactives show at the highest dose activity, negative = inhibition, hits mostly inhibitors | 310,000 tested, 3.5% active | AID 2546;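 further: Gal4-VP16 expression switched on by copper sulfate through the metallothionein promoter; on the % scale 0 is the no-effect control and ±100 the full control effect; nearly all actives have a fitted effect of over 50% in size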
ELG1 repair inh – ELG1-dependent DNA repair inhibition; 330,000 tested, 2.3% active; Potency, µM (doses to about 46.1 µM), for inactives: at the top dose activity change, negative = inhibition, usual class: inhibitors; HEK293T ELG1-luciferase reporter, luminescence, 16 h; DNA damage induced by 5-fluorouridine; further: on the % scale 0 is the no-effect control and ±100 the full control effect; nearly all actives have a fitted effect of over 55% in size
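In this reporter screen, reduction of luminescence relative to DMSO vehicle indicated activity. Compounds and 5-fluorouridine were added together to 2,000 cells per well, incubated for 16 hr at 37 °C, then developed with ONE-Glo.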
MCF10A rerep – inducers of DNA re-replication in MCF 10A breast cells; MCF 10A DNA re-replication, Hoechst nuclear intensity, 48 h; Potency, µM (titrated, usually from 46.1 µM), for the others: at the highest dose activity, positive = re-replication, most hits filed as activators; 350,000 tested, 2.9% active; AID 624296; further: % of control where 0% means no effect; nearly all actives have a fitted effect of over 50% in size
RORgamma inh – ROR gamma (mouse) transcription inhibition | Potency, µM (doses to about 53.6 µM), without a hit: at the top dose activity change, negative = inhibition, most hits filed as inhibitors | Drosophila S2 Gal4-RORgamma UAS-luciferase reporter, 20 h | AID 2551 | 310,000 tested, 5.4% active; further: on the % scale 0 is the no-effect control and ±100 the full control effect; nearly all actives have a fitted effect of over 60% in size
Target sequence (P51450 whole entry, looked up, the tested form may be a part): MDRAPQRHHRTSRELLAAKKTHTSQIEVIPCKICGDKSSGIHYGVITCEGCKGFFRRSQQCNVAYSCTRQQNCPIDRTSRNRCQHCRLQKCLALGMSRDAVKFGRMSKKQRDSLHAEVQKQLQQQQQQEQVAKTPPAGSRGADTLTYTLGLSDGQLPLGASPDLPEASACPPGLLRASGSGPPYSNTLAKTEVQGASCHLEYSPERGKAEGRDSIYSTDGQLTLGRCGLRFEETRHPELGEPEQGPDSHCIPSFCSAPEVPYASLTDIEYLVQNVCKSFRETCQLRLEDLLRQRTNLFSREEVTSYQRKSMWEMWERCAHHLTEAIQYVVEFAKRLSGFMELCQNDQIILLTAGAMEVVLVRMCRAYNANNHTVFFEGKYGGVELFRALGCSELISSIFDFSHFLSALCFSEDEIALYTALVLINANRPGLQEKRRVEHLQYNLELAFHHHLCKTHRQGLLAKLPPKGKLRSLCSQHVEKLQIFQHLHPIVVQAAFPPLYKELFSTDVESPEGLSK
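Using a luciferase readout, inhibitors were identified by reduced reporter activity in Drosophila cells coexpressing a copper-inducible Gal4–ROR gamma fusion and UAS-driven Photinus luciferase, incubated 20 hr after 700 uM copper sulfate.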
Numbers without * were called inactive; [ ] = remark or other dose. The call rests on the fitted dose curve; in most records, active means well fitted curve in the direction sought with a large enough effect; inconclusive means small, poorly fitted or top-dose-only effect, or another doubt; inactive means no such curve, though single readings can be large; an effect the other way counts as inactive or inconclusive. Potency means the concentration at half of the fitted maximal effect.

Results for O=C(c1cc(-c2ccco2)on1)N1CCN(C(c2ccccc2)c2ccccc2)CC1 ?
SW480 rerep: 3.98µM*; VP16 counter: -0.6%; ELG1 repair inh: -5.4%; MCF10A rerep: inconclusive; RORgamma inh: 30.0%

What do the screens show for `Cc1ccc(-n2c(SCC(=O)N3CC(=O)Nc4ccccc43)nc3ccccc3c2=O)cc1`?
SW480 rerep: 12.3%; VP16 counter: -3.2%; ELG1 repair inh: 18.4µM*; MCF10A rerep: 16.0%; RORgamma inh: inconclusive

Results for O=C(O)c1ccc(CNC(=S)Nc2ccccc2)cc1 ?
SW480 rerep: -6.5%; VP16 counter: -3.9%; ELG1 repair inh: 9.2%; MCF10A rerep: -4.9%; RORgamma inh: -5.7%

How did COc1ccc(C2=CC(=O)OC3(CCCCC3)O2)cc1 do in these assays?
SW480 rerep: -1.0%; VP16 counter: -3.7%; ELG1 repair inh: -4.2%; MCF10A rerep: 431.3%[0.0737 µM]; RORgamma inh: 9.4%

Results for COc1cc2[nH]c(=S)n(C3CCN(Cc4ccccc4)CC3)c(=O)c2cc1OC ?
SW480 rerep: -3.9%; VP16 counter: inconclusive; ELG1 repair inh: -12.4%; MCF10A rerep: -0.7%; RORgamma inh: inconclusive

What do the screens show for `CCCCNc1c(-c2ccc(SC3CCCCC3)c(OC)c2)nc2ccc(C)cn12`?
SW480 rerep: inconclusive; ELG1 repair inh: inconclusive; MCF10A rerep: 10.3µM*

What do the screens show for `Cc1cccc(OCCCOc2cccc3cccnc23)c1C`?
SW480 rerep: inconclusive; VP16 counter: inconclusive; ELG1 repair inh: 3.3%; MCF10A rerep: 23.1µM*; RORgamma inh: 12.6µM*

How did O=C(CSc1nnc(Cc2cccs2)n1Cc1ccco1)Nc1cccc(Cl)c1 do in these assays?
SW480 rerep: -2.5%; VP16 counter: 11.2µM*; ELG1 repair inh: inconclusive; MCF10A rerep: 6.51µM*; RORgamma inh: inconclusive

What do the screens show for `CCCCCCC1Cc2cc(OC)c(OC)cc2C(C(C(=O)OCC)C(=O)OCC)O1` (stereo not given)?
VP16 counter: 4.9%[10 µM]; RORgamma inh: 15.6%[10 µM]

How did COc1cccc(/C=N/NC(=O)CCc2ccccc2)c1 do in these assays?
SW480 rerep: 0.0%; VP16 counter: 1.0%; ELG1 repair inh: 10.5%; MCF10A rerep: inconclusive; RORgamma inh: 16.0%

Results for COc1cc(CNCCc2ccccc2)cc(Cl)c1OCc1ccccc1 ?
SW480 rerep: inconclusive; VP16 counter: inconclusive; ELG1 repair inh: -20.7%; MCF10A rerep: 23.1µM*; RORgamma inh: inconclusive

How did COc1c(O)ccc(/C=N/NC(=O)c2ccc3c(c2)OCCO3)c1[N+](=O)[O-] do in these assays?
SW480 rerep: 5.6%; VP16 counter: 1.58µM*; ELG1 repair inh: inconclusive; MCF10A rerep: -10.6%; RORgamma inh: 1.12µM*

How did Cn1ncc2c(NNC(=O)C3CCCCC3)ncnc21 do in these assays?
SW480 rerep: -9.8%; VP16 counter: 6.1%; ELG1 repair inh: -0.8%; MCF10A rerep: 5.7%; RORgamma inh: -23.6%

How did COCCNc1nc(-c2ccoc2)nc2ccccc12 do in these assays?
VP16 counter: 5.0%; RORgamma inh: 9.6%

How did CCN(CC)c1ccc(/C=N/NC(=S)NCc2ccco2)cc1 do in these assays?
SW480 rerep: inconclusive; VP16 counter: 3.16µM*; ELG1 repair inh: inconclusive; MCF10A rerep: inconclusive; RORgamma inh: 1.78µM*

What do the screens show for `O=C(CCl)Nc1cccc2ncccc12`?
SW480 rerep: inconclusive; VP16 counter: inconclusive; ELG1 repair inh: 25.9µM*; MCF10A rerep: inconclusive; RORgamma inh: 17.8µM*

How did CC(C)C(=O)NNS(=O)(=O)c1ccccc1[N+](=O)[O-] do in these assays?
SW480 rerep: -2.2%; VP16 counter: 5.9%; ELG1 repair inh: 8.2%; MCF10A rerep: -9.4%; RORgamma inh: -15.5%

How did CC(C)(C)OC(=O)N1CCC(C(=O)Nc2cccc(C(=O)NCCCc3ccccc3)c2)CC1 do in these assays?
SW480 rerep: 11.1%; MCF10A rerep: -10.8%

Results for C=CCOc1c(Br)cc(CNn2c(C)n[nH]c2=S)cc1OC ?
SW480 rerep: -4.4%; VP16 counter: inconclusive; ELG1 repair inh: 3.0%; MCF10A rerep: -5.3%; RORgamma inh: inconclusive

From PubChem
